T1: ARID4A 568-634 Tudor-knot (domain begin residue: 568, domain end residue: 634), P29374
T1 chain: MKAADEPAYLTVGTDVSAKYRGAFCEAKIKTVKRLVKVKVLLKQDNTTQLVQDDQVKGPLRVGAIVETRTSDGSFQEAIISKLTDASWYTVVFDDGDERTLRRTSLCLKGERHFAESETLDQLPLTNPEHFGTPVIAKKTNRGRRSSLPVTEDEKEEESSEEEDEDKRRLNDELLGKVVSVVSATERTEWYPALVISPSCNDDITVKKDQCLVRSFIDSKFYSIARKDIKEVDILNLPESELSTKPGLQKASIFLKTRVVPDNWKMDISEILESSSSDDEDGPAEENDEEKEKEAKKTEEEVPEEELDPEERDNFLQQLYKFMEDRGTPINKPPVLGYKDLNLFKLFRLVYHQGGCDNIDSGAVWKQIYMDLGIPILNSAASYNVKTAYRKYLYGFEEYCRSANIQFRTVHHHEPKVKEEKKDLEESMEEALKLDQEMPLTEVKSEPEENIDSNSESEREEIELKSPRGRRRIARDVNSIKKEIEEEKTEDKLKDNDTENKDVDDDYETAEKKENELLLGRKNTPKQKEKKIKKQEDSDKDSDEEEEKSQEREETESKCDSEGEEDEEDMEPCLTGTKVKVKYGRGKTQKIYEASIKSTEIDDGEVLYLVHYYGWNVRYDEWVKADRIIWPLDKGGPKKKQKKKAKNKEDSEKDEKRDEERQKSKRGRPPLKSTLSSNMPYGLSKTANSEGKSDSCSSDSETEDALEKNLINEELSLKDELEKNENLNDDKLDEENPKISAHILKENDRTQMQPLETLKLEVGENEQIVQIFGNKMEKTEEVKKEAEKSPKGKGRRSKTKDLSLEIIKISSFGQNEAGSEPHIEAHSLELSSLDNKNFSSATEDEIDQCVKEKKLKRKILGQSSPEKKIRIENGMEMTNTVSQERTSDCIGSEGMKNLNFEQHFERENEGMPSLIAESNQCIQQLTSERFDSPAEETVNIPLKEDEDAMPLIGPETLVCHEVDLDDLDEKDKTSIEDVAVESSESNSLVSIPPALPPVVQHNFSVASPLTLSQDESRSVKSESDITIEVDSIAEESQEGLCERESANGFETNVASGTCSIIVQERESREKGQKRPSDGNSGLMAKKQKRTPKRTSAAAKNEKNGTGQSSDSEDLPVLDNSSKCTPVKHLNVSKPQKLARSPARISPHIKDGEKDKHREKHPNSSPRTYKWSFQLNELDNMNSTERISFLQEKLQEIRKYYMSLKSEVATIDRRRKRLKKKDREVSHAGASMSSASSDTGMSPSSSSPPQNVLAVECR

T2: ALDOA 1-364 Glycolytic (domain begin residue: 1, domain end residue: 364), P04075
T2 chain: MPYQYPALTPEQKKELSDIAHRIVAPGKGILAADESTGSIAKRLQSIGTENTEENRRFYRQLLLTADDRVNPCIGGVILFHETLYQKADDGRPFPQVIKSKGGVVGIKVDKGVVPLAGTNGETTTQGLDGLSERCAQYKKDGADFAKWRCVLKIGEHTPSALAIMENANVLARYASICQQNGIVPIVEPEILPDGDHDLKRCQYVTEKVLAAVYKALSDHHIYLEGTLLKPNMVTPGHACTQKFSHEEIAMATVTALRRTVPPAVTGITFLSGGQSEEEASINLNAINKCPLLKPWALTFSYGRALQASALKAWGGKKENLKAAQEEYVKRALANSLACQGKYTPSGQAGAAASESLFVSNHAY

T3: ARFGEF2 639-829 Sec7 (domain begin residue: 639, domain end residue: 829), Q9Y6D5
T3 chain: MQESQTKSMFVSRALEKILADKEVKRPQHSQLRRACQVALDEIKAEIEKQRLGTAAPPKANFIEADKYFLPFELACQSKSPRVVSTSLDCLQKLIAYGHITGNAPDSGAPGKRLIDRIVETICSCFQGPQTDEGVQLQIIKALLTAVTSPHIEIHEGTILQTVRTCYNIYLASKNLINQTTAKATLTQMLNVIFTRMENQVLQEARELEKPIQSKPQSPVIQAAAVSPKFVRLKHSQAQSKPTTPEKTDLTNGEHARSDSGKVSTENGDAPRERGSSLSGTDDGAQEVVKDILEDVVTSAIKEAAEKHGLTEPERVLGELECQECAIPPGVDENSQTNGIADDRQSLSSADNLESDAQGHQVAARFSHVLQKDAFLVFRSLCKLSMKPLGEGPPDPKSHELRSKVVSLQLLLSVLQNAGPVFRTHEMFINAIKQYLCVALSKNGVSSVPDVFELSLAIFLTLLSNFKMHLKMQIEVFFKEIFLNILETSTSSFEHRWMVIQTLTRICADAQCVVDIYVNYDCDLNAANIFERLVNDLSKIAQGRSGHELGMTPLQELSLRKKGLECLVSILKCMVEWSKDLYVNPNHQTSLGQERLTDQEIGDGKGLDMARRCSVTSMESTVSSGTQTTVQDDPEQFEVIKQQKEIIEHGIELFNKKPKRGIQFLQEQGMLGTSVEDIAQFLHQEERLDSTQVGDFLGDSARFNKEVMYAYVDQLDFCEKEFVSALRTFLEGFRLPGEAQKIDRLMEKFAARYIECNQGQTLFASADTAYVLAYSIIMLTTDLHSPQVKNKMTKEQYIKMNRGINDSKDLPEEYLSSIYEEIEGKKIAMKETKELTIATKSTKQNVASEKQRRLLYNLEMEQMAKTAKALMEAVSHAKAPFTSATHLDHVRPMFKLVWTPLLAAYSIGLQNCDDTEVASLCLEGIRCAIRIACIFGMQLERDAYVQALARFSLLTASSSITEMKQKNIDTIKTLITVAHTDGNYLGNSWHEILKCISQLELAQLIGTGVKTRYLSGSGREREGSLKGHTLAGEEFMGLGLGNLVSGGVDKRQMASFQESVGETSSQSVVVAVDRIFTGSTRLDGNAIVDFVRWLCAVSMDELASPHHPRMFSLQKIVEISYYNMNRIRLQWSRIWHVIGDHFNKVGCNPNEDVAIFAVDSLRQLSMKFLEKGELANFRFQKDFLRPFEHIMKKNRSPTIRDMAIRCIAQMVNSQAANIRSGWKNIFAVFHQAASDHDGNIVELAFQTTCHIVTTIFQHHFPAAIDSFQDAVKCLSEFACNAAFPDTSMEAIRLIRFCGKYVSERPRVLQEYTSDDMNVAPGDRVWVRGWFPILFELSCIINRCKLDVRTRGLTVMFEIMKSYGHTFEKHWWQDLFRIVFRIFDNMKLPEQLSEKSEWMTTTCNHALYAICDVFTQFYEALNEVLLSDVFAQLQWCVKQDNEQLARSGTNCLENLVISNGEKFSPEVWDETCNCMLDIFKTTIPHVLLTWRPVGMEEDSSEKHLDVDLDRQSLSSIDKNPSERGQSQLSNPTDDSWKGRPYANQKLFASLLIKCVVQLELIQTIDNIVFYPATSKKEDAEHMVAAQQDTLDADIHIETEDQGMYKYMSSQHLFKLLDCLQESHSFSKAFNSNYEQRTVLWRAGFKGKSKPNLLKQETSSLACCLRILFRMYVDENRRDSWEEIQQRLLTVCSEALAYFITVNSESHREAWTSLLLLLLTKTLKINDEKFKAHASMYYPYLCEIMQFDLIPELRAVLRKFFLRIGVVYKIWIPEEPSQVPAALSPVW

T4: ZGPAT 120-268 zf-CCCH+TUDOR (domain begin residue: 120, domain end residue: 268), Q8N5A5
T4 chain: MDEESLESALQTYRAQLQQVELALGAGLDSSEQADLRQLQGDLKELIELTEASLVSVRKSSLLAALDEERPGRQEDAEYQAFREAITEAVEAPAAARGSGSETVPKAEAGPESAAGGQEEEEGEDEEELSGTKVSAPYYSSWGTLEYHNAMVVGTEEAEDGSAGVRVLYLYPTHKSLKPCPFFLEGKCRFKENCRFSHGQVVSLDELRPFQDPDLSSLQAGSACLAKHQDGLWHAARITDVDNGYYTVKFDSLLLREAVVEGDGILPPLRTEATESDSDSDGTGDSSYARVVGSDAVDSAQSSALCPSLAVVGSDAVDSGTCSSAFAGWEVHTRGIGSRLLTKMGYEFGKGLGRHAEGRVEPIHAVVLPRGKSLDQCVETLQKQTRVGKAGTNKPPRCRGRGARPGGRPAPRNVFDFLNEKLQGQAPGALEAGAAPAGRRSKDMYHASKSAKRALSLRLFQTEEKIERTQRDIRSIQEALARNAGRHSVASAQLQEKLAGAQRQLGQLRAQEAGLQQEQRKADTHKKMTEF


Biological target: T1, ARID4A 568-634 Tudor-knot (domain begin …
Assay: phage ELISA signal ratio (GST-PRM binding over GST background); higher = stronger binding of peptide-phage to the PRM
Method: (§1)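 Phage-displayed random hexadecapeptides (Cys-free, flanked by invariant Gly linkers, fused to the M13 P8 major coat protein) were selected over 5 rounds against GST-fused human PRM domains. Individual clones from rounds 4-5 were tested by phage ELISA, and positive clones binding the target but not GST were sequenced. Values are the ELISA signal ratio of target over background (GST); the background signal is given separately.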

Row | Binder | phage ELISA signal ratio
1 | QQVVDMQQMWQQWIEI | 4.93
2 | DWWDMWAQGDILEIHS | 11.5
3 | PWDEIWEDMIEWPLPQ | 9.72
4 | GLDLDYWTMPGLETLL | 8.9
5 | MLHDGWLMPGMTHSVN | 8.8
6 | EQLEPWLMPGQSQLFG | 9.13
7 | NWDMWMEEQYDPSVML | 9.12

Biological target: T2, ALDOA 1-364 Glycolytic (domain begin …
Assay: as above
Method: as §1

Row | Binder | phage ELISA signal ratio
8 | WTYESGEWNWYTEEKT | 23.9
9 | WHVWDPVMEVFDWPEM | 18.1
10 | AWSYLHGEWEWVQPVM | 14.5
11 | WVQDTWGEGWSYTVQE | 20.2
12 | WVYENGEWEWTFPPSA | 17.8
13 | MYDEWHMPDSYEVVVQ | 19.3

Biological target: T3, ARFGEF2 639-829 Sec7 (domain begin …
Assay: as above
Method: as §1

Row | Binder | phage ELISA signal ratio
14 | QITMQQYVELWHAAKS | 24.1
15 | MPDGLPEWWQGRHDWW | 18.2
16 | NEGERLWAVLKLWHEE | 18.6

What follows are binders tested against ARF3 1-181 Arf (domain begin residue: 1, domain end residue: 181), P61204 in the same assay as above.
Method: as §1

ARF3 1-181 Arf (domain begin residue: 1, domain end residue: 181), P61204, sequence (P61204 whole entry): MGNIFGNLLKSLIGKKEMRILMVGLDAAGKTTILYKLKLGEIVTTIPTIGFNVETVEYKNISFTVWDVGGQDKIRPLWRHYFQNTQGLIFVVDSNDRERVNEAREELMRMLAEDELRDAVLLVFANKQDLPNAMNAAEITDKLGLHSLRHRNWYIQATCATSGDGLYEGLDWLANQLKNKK

Row | Binder | phage ELISA signal ratio
17 | DIYWGYHMTDFISQET | 15.3

Biological target: T4, ZGPAT 120-268 zf-CCCH+TUDOR (domain …
Assay: as above
Method: as §1

Row | Binder | phage ELISA signal ratio
18 | MLHDGWLMPGMTHSVN | 4.63
